Activity calls are given as the source filed them.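 Rule for the calls: active = a compound whose calcium signal at the M5 receptor changes in step with its dose; inactive = the rest.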
Each molecule was assayed against Muscarinic acetylcholine receptor M5 (Homo sapiens) (UniProt P08912) (assay: off-target potentiation of hM5 acetylcholine response – CHO cells, Fluo-4 calcium, ACh EC20, selectivity assay for M4 PAM optimization project, SAR follow-up (AID 623939)). Details: series mostly up to 30 µM.
Muscarinic acetylcholine receptor M5 (Homo sapiens), sequence (P08912 whole entry, looked up): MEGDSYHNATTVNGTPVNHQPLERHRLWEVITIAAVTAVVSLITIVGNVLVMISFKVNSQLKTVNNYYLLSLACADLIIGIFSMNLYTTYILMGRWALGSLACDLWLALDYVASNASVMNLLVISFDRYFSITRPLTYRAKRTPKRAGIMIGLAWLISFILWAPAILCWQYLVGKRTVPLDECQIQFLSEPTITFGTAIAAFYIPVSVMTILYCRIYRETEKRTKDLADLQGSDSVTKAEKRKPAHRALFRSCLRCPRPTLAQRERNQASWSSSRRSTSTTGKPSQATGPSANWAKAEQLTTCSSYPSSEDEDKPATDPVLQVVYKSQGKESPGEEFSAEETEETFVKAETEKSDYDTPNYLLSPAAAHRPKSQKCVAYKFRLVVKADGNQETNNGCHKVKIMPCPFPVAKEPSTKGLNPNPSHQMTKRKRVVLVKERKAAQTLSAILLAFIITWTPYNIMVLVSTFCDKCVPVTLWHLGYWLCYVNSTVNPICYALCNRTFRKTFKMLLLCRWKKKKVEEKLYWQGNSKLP

outcome, inactive:
Cc1nc2sc(C(=O)NC3CC3)c(N)c2c(C)c1Cl
Cc1nc2sc(C(=O)NCc3ccccc3)c(N)c2c(C)c1Cl
Cc1nc2sc(C(=O)NCCc3ccncc3)c(N)c2c(C)c1Cl
Cc1nc2sc(C(=O)NCc3ccncn3)c(N)c2c(C)c1Cl
Cc1nc2sc(C(=O)NCc3ccncc3)c(N)c2c(C)c1Cl
Cc1nc2sc(C(=O)NCc3ccc4c(c3)OCO4)c(N)c2c(C)c1Cl
Cc1nc2sc(C(=O)NCc3nccs3)c(N)c2c(C)c1Cl
Cc1nc2sc(C(=O)NCc3cccc(F)c3F)c(N)c2c(C)c1Cl
Cc1nc2sc(C(=O)NCc3cccnc3)c(N)c2c(C)c1Cl
COc1ccc(C)c2sc(NC(=O)c3ccncc3)nc12

Source: PubChem BioAssay AID623939 (Vanderbilt Specialized Chemistry Center, 2012)
